The campaign covered roughly 5,500 compounds. About 2,000 (36%) were called active. Another 18% or so got no clear call; they are omitted. Rule as the data show it: active = normalized growth mostly below about 0.91 (no sharp cut-off); inconclusive = no clear call, values can overlap the other calls; inactive = mostly above about 0.92. Some of the results follow.
Assay: chemical genetic growth profiling, strain panel (AID 1159580);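 also: tested at 20 µM; growth read once vehicle control cultures reached saturation at 30 °C; 1 = growth at the plate median or of vehicle wells; lower values mean less growth of the strain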
Conditions: S. cerevisiae deletion strains, growth OD

Measured: normalized growth

CCC(=O)OCC(=O)C1(OC(=O)CC)C(C)CC2C3C(Cl)CC4=CC(=O)C=CC4(C)C3C(O)CC21C (stereo not given)
inactive: locus YAL021C, strain ccr4, stronger effect = lower value 1.02 | locus YAL026C, strain drs2, stronger effect = lower value 1.03 | locus YAL030W, strain snc1, stronger effect = lower value 1.01 | locus YBL061C, strain skt5, stronger effect = lower value 1.01 | locus YBR009C, strain hhf1, stronger effect = lower value 1.09 | locus YBR023C, strain chs3, stronger effect = lower value 1.02 | locus YBR171W, strain sec66, stronger effect = lower value 1.04 | locus YBR231C, strain swc5, stronger effect = lower value 1.02 | locus YBR279W, strain paf1, stronger effect = lower value 1.01 | locus YCL011C, strain gbp2, stronger effect = lower value 1.06 | locus YCL016C, strain dcc1, stronger effect = lower value 1.04 | locus YCL069W, strain vba3, stronger effect = lower value 1.04 | locus YCR088W, strain abp1, stronger effect = lower value 1.03 | locus YDL005C, strain med2, stronger effect = lower value 1.02 | locus YDL040C, strain nat1, stronger effect = lower value 1.01 | locus YDR001C, strain nth1, stronger effect = lower value 1.04 | locus YDR069C, strain doa4, stronger effect = lower value 1.02 | locus YDR137W, strain rgp1, stronger effect = lower value 1.03 | locus YDR159W, strain sac3, stronger effect = lower value 1.01 | locus YDR195W, strain ref2 1 | locus YDR297W, strain sur2, stronger effect = lower value 1.03 | locus YDR334W, strain swr1, stronger effect = lower value 1.02 | locus YDR335W, strain msn5, stronger effect = lower value 1.05 | locus YDR392W, strain spt3, stronger effect = lower value 1.08 | locus YEL003W, strain gim4, stronger effect = lower value 1.04 | locus YEL037C, strain rad23, stronger effect = lower value 1.05 | locus YEL061C, strain CIN8 (second series), stronger effect = lower value 1.02 | locus YER015W, strain faa2, stronger effect = lower value 1.01 | locus YER016W, strain bim1, stronger effect = lower value 1.04 | locus YER111C, strain swi4, stronger effect = lower value 1.04 | locus YER155C, strain BEM2 (second series), stronger effect = lower value 1.08 | locus YFR010W, strain ubp6, stronger effect = lower value 1.02 | locus YGL167C, strain pmr1, stronger effect = lower value 1.06 | locus YGL173C, strain kem1, stronger effect = lower value 1.02 | locus YGL227W, strain vid30, stronger effect = lower value 1.01 | locus YGL240W, strain doc1, stronger effect = lower value 1.01 | locus YGL253W, strain hxk2, stronger effect = lower value 1.02 | locus YHR013C, strain ard1, stronger effect = lower value 1.08 | locus YHR027C, strain rpn1, stronger effect = lower value 1.03 | locus YHR142W, strain chs7, stronger effect = lower value 1.04 | locus YJL092W, strain hpr5, stronger effect = lower value 1.04 | locus YJL095W, strain BCK1 (second series), stronger effect = lower value 1.06 | locus YJL115W, strain asf1, stronger effect = lower value 1.02 | locus YJL129C, strain trk1, stronger effect = lower value 0.987 | locus YJL154C, strain vps35, stronger effect = lower value 1.03 | locus YJL164C, strain tpk1, stronger effect = lower value 1.07 | locus YJL166W, strain qcr8, stronger effect = lower value 1 | locus YKL160W, strain elf1, stronger effect = lower value 1.04 | locus YKR026C, strain gcn3, stronger effect = lower value 1.03 | locus YKR091W, strain srl3, stronger effect = lower value 1.03 | locus YLL001W, strain dnm1, stronger effect = lower value 1.06 | locus YLL026W, stronger effect = lower value 1.04 | locus YLL041C, strain sdh2, stronger effect = lower value 1.05 | locus YLR027C, strain aat2, stronger effect = lower value 1.06 | locus YLR221C, strain rsa3, stronger effect = lower value 1.07 | locus YLR258W, strain gsy2, stronger effect = lower value 1.07 | locus YLR262C, strain YPT6 (second series), stronger effect = lower value 1.04 | locus YLR320W, strain mms22, stronger effect = lower value 1.02 | locus YLR342W, strain FKS1, stronger effect = lower value 1.03 | locus YLR357W, strain rsc2, stronger effect = lower value 1.09 | locus YLR370C, strain arc18, stronger effect = lower value 1.03 | locus YLR384C, strain iki3, stronger effect = lower value 1.03 | locus YML120C, strain ndi1, stronger effect = lower value 1.02 | locus YMR058W, strain fet3, stronger effect = lower value 1.02 | locus YMR125W, strain sto1, stronger effect = lower value 1.07 | locus YMR129W, stronger effect = lower value 1.03 | locus YMR205C, strain PFK2, stronger effect = lower value 1.02 | locus YMR231W, strain pep5, stronger effect = lower value 1.03 | locus YNL071W, strain lat1, stronger effect = lower value 1.02 | locus YNL209W, strain ssb2, stronger effect = lower value 1.01 | locus YNL248C, strain rpa49, stronger effect = lower value 1.03 | locus YNL322C, strain KRE1 (second series), stronger effect = lower value 1.01 | locus YNR049C, strain mso1, stronger effect = lower value 1.03 | locus YOR001W, strain rrp6, stronger effect = lower value 1.04 | locus YOR070C, strain gyp1, stronger effect = lower value 1.02 | locus YOR080W, strain dia2, stronger effect = lower value 1.02 | locus YOR083W, strain WHI5, stronger effect = lower value 1.04 | locus YOR106W, strain vam3, stronger effect = lower value 1 | locus YOR265W, strain rbl2, stronger effect = lower value 1.02 | locus YOR270C, strain vph1, stronger effect = lower value 0.923 | locus YOR290C, strain snf2, stronger effect = lower value 1.06 | locus YPL051W, strain arl3, stronger effect = lower value 1.04 | locus YPL078C, strain atp4, stronger effect = lower value 0.999 | locus YPL106C, strain sse1, stronger effect = lower value 1.12 | locus YPL240C, strain hsp82, stronger effect = lower value 1.02

Source: PubChem BioAssay AID1159580 (chemical genetic matrix, 2015)
